Experimental findings from PubChem BioAssay (NCATS) are described below.

Structures are written as SMILES. A number with no mark means an inactive call. Records with an inconclusive call do not appear. Calls of active or inactive are those of the source. Unless noted, calls follow the shape of the dose curve; as a rule, active = well fitted curve in the direction sought with a large enough effect; inconclusive = small, poorly fitted or top-dose-only effect, or another doubt; inactive = no such curve, though single readings can be large; an effect the other way counts as inactive or inconclusive.

The nature of test [1]: NS1 protein of Zika virus - qHTS assay to identify small molecule inhibitors in human HEK 293 cells (AID 1347053).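 Also: series mostly up to about 46 µM; plate controls were infected untreated cells for no effect and uninfected cells for full effect; nearly all actives have a fitted effect of over 55% in size.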 The method in brief: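 Compound-treated (1 h pre-infection) HEK 293 cells infected with ZIKV MR766, MOI = 0.5; after 24 h at 37 C, NS1 read by TR-FRET; data normalized to uninfected and infected controls.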
A general note: In qHTS, concentration-response curves come from the screen itself.

The nature of test [2]: qHTS of pediatric cancer cell lines to identify multiple opportunities for drug repurposing: Primary screen for DAOY cells (AID 1347090).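 Also: series mostly up to about 46 µM; plate controls were DMSO for no effect and bortezomib for full effect; nearly all actives have a fitted effect of over 55% in size.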 The method in brief: (§1)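 Eight- or eleven-point concentration series, 48 h treatment at 37 degrees C in growth media; readout CellTiter-Glo luminescence. Potency and efficacy were taken from the concentration-response curves.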
Test [3] can be described thus: qHTS of pediatric cancer cell lines to identify multiple opportunities for drug repurposing: Primary screen for SJ-GBM2 cells (AID 1347091).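 Also: plate controls were DMSO neutral control for no effect and bortezomib for full effect.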 The method in brief: as §1
The nature of test [4]: qHTS of pediatric cancer cell lines to identify multiple opportunities for drug repurposing: Primary screen for A673 cells (AID 1347092). Also: nearly all actives have a fitted effect of over 45% in size. Also: potency is read from the fitted curve at half-maximal effect. As to activity change, negative = cytotoxic: % is scaled to controls: 0 for no effect and ±100 for the full control effect. The method in brief:
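48 h compound exposure, A673, 500-1,000 cells/well, 37 degrees C/5% CO2. MIPE: 11-point, 0.78 nM-46 µM; NPC: 8-point, 0.59 nM-46 µM (final). Readout CellTiter-Glo luminescence after 15 min RT.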

Test [5] can be described thus: qHTS of pediatric cancer cell lines to identify multiple opportunities for drug repurposing: Primary screen for SK-N-MC cells (AID 1347093). Also: potency is read from the fitted curve at half-maximal effect.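 As to activity change, negative = cytotoxic: series mostly up to about 46 µM; plate controls were DMSO neutral control for no effect and bortezomib for full effect.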 The method in brief:
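Metabolically active cells were quantified by ATP-dependent luminescence (CellTiter-Glo, 15 min at room temperature) following 48 h treatment. Cells had been plated at 500-1,000 per well and settled for 5 h beforehand.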

Test [6] can be described thus: qHTS of pediatric cancer cell lines to identify multiple opportunities for drug repurposing: Primary screen for BT-37 cells (AID 1347094). Also: potency is read from the fitted curve at half-maximal effect.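 As to activity change, negative = cytotoxic: series mostly up to about 57 µM; plate controls were DMSO for no effect and bortezomib for full effect.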 The method in brief: (§2)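 Plated cells (500-1,000 per well, growth media) were allowed to settle for 5 hours, treated with compound dilutions for 48 hours, then lysed with CellTiter-Glo for 15 min at room temperature before luminescence reading.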

The nature of test [7]: qHTS of pediatric cancer cell lines to identify multiple opportunities for drug repurposing: Primary screen for NB-EBc1 cells (AID 1347095).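 Also: plate controls were DMSO neutral control for no effect and bortezomib for full effect.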 Put shortly: as §2
The nature of test [8]: qHTS of pediatric cancer cell lines to identify multiple opportunities for drug repurposing: Primary screen for U-2 OS cells (AID 1347096).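 Also: plate controls were DMSO wells for no effect and bortezomib positive control wells for full effect; nearly all actives have a fitted effect of over 50% in size.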 Put shortly:
(§3)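 Cells (500-1,000/well) in growth media were settled 5 h at 37 degrees C, then given compounds for 48 h. Viability was read as CellTiter-Glo luminescence. Primary runs used MIPE at 11 points (0.78 nM-46 µM) and NPC at 8 points (0.59 nM-46 µM); follow-ups used 11 points.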

A short description of test [9]: qHTS of pediatric cancer cell lines to identify multiple opportunities for drug repurposing: Primary screen for Saos-2 cells (AID 1347097). Also: nearly all actives have a fitted effect of over 40% in size. Also: potency is read from the fitted curve at half-maximal effect. As to activity change, negative = cytotoxic: % is scaled to controls: 0 for no effect and ±100 for the full control effect. Put shortly: as §2
A short description of test [10]: qHTS of pediatric cancer cell lines to identify multiple opportunities for drug repurposing: Primary screen for SK-N-SH cells (AID 1347098). Also: nearly all actives have a fitted effect of over 65% in size. Also: potency is read from the fitted curve at half-maximal effect.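 As to activity change, negative = cytotoxic: DMSO served as neutral control and bortezomib at 2.3 µM as positive control; % is scaled to controls: 0 for no effect and ±100 for the full control effect.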 Put shortly:
(§4)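 Cells (500-1,000/well) rested 5 h, then received compounds for 48 h; metabolically active cells were measured by CellTiter-Glo luminescence. Final concentrations spanned up to 46 µM (MIPE, 11-point) or 0.59 nM-46 µM (NPC, 8-point) in primary screens, 11-point in follow-ups.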

Test [11] is described as follows: qHTS of pediatric cancer cell lines to identify multiple opportunities for drug repurposing: Primary screen for NB1643 cells (AID 1347099).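 Also: plate controls were DMSO neutral control for no effect and bortezomib positive control for full effect; nearly all actives have a fitted effect of over 50% in size.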 Put shortly:
as §2

A short description of test [12]: qHTS of pediatric cancer cell lines to identify multiple opportunities for drug repurposing: Primary screen for LAN-5 cells (AID 1347100). Also: potency is read from the fitted curve at half-maximal effect.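 As to activity change, negative = cytotoxic: plate controls were DMSO neutral control for no effect and bortezomib positive control for full effect.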 Put shortly: as §3
Test [13] is described as follows: qHTS of pediatric cancer cell lines to identify multiple opportunities for drug repurposing: Primary screen for BT-12 cells (AID 1347101). Also: nearly all actives have a fitted effect of over 25% in size. Also: potency is read from the fitted curve at half-maximal effect.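 As to activity change, negative = cytotoxic: plate controls were DMSO for no effect and bortezomib positive control for full effect.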 The method in brief: as §4
Test [14] concerns the target T1, Tyrosine-protein phosphatase non-receptor type substrate 1 (Homo sapiens) + Leukocyte surface antigen CD47 (Homo sapiens) (UniProt P78324+Q08722). Kind of test: CD47-SIRPalpha protein protein interaction - LANCE assay qHTS validation (AID 1347057; active = well fitted curve in the direction sought with a large enough effect in the signal ratio, with a control signal flat, not every such curve was filed as active; the % refers to the signal ratio; also: series mostly up to about 38 µM; 0% is about no effect). The method in brief: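 Inhibition of soluble CD47/SIRPalpha ectodomain association by titrated compounds, measured as 665/615 nm time-resolved FRET ratio after sequential 30 min room-temperature incubations.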
On the technique in general: TR-FRET usually uses a lanthanide donor and a delayed reading to cut background.

Test [15] deals with T1, Tyrosine-protein phosphatase non-receptor type substrate 1 (Homo sapiens) + Leukocyte surface antigen CD47 (Homo sapiens). Briefly: CD47-SIRPalpha protein protein interaction - Alpha assay qHTS validation (AID 1347059).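 Also: bead proximity luminescence from CD47 binding SIRPalpha after compound preincubation with SIRPalpha; % is scaled to controls: 0 for no effect and ±100 for the full control effect.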 Put shortly: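 In PBS (pH 7.4) with 0.05% IGEPAL CA-630, compound is preincubated with biotin-Avi-SIRPalpha ectodomain before His-CD47 ectodomain and affinity beads are added. Light-protected room-temperature incubations; AlphaScreen readout.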

Test [16] addresses Parathyroid hormone/parathyroid hormone-related peptide receptor (Homo sapiens) (UniProt Q03431). Kind of test: qHTS for PTHR1 Agonists: Optimization Screen against the NCGC LOPAC library (AID 1347079).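 Also: GloSensor cAMP luminescence in HEK-293 GP2 cells expressing human PTHR1 with IBMX; 0% is about no effect.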 The method in brief: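 HEK-293 GP2 cells, PTHR1 + GloSensor cAMP; 3000 cells/well, o/n. Luciferin + IBMX 0.5mM each (stock), 1 hr 37C. Cpd titration, 1 hr 37C. Lum after 15 min RT. Ctrl M-PTH(1-15) top 10uM.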

A short description of test [17]: qHTS of pediatric cancer cell lines to identify multiple opportunities for drug repurposing: Primary screen for TC32 cells (AID 1347089). Also: % is scaled to controls: 0 for no effect and ±100 for the full control effect; nearly all actives have a fitted effect of over 60% in size. Put shortly: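 In the primary qHTS, MIPE compounds were tested at 11 concentrations (0.78 nM to 46 µM) and NPC compounds at 8 (0.59 nM to 46 µM) on TC32 cells for 48 h. CellTiter-Glo luminescence gave viability.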

T1 sequence (P78324 whole entry, looked up, the tested form may be a part): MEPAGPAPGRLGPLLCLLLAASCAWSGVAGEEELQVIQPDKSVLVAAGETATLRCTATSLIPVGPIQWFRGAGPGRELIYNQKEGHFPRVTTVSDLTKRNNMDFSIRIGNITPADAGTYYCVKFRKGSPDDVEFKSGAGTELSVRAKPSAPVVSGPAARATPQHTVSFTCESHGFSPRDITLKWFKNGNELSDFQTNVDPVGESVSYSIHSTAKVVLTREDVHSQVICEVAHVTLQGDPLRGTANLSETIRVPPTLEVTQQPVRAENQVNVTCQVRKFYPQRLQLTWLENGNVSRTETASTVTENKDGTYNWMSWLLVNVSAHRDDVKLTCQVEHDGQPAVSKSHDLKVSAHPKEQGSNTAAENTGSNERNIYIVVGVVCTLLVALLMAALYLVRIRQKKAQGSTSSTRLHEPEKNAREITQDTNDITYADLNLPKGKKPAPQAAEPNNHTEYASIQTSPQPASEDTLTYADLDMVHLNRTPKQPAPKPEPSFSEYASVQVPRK
T1 sequence (Q08722 whole entry, looked up, the tested form may be a part): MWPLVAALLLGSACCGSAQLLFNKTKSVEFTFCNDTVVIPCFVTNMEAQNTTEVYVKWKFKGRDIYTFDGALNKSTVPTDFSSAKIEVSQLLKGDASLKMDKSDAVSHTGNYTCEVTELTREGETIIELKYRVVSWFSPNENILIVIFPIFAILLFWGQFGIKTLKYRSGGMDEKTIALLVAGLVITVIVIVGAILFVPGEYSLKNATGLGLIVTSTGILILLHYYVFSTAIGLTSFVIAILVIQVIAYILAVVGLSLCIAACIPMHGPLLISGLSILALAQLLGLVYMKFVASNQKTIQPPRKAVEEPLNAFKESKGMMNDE
Sequence of Parathyroid hormone/parathyroid hormone-related peptide receptor (Homo sapiens) (Q03431 whole entry, looked up): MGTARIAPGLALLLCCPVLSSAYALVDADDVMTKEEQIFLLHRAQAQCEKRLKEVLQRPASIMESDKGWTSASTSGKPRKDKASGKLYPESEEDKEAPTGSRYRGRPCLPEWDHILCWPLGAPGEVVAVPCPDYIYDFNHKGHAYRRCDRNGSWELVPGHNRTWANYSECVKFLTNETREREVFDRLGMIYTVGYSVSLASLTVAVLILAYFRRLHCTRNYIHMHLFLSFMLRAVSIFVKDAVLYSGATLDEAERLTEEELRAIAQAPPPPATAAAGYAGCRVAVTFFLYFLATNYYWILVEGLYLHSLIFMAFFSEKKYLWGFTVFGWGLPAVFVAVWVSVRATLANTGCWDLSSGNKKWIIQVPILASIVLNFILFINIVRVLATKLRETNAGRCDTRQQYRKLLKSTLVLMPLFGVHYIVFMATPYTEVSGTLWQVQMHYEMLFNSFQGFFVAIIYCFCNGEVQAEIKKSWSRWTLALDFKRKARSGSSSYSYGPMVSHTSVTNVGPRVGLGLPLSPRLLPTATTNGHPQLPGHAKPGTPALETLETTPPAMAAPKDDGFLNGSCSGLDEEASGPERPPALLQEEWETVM

Regarding `CCOC(CN1CCN(CC(C)C(=O)c2ccccc2)CC1)c1ccccc1` (configuration not stated), the Potency entry in test [1], in test [2], in test [3], in test [4], in [5] and in [6] was “inactive” in each case. The Potency entry in test [7], in [8], in test [9], in test [10], in test [11] and in test [12] was “inactive” throughout. Moreover, the Potency entry in [13] is “inactive”.

Turning to `NC(=O)NNc1ccccc1`, the Potency entry in test [1], in test [2], in test [3], in [4], in [5] and in test [6] was “inactive” throughout. Moreover, the Potency result in test [7], in [8], in test [9], in [10], in test [11] and in [12] was “inactive” throughout. The Potency entry in [13] is “inactive”.

As for `CCCCOc1cc(C(=O)OCCN(CC)CC)ccc1N`, the Potency entry in test [1], in test [2], in test [3], in [4], in [5] and in test [6] was “inactive” in each case. Also, the Potency entry in test [7], in test [8], in test [9], in [10], in [11] and in test [12] was “inactive” each time. For the same compound, in [13], the Potency result is “inactive”.

For the compound `CCCCN(CCCC)CCCOC(=O)c1ccc(N)cc1`, the Potency entry in test [1], in test [2], in test [3], in [4], in [5] and in test [6] was “inactive” each time. Further, the Potency result in test [7], in test [8], in test [9], in test [10], in [11] and in test [12] was “inactive” each time. Moreover, the Potency result in test [13] is “inactive”.

Turning to `CC1(C)CO[C@@H](CC(=O)O)CN1`, the Potency result in test [1], in test [3], in test [5], in test [6], in [7] and in test [8] was “inactive” each time. The Potency entry in test [9], in test [10], in [11], in test [12] and in test [13] was “inactive” throughout.

Consider `NCC(=O)CCC(=O)O`, for which the Potency entry in test [1], in [2], in test [3], in [4], in test [5] and in [6] was “inactive” throughout. The Potency result in test [7], in test [8], in [9], in test [10], in test [11] and in test [12] was “inactive” throughout. Besides, the Potency result in test [13] was “inactive”.

With `[Cl][In]([Cl])[Cl]`, the Potency result in [1], in test [2], in test [3], in test [7], in test [8] and in [10] was “inactive” each time. Besides, the Potency entry in test [11], in test [12] and in test [13] was “inactive” in each case. Also, the Potency in [9] was 8.63 µM (active).

Turning to `c1ccc(CN(CC2=NCCN2)c2ccccc2)cc1`, the Potency result in test [1], in test [2], in test [3], in test [4], in test [5] and in test [6] was “inactive” in each case. Further, the Potency result in test [7], in test [8], in [9], in test [10], in test [11] and in test [12] was “inactive” throughout. Further, the Potency result in test [13] is “inactive”.

With `Cc1cccc(C)c1NC(=O)CN(CC(=O)O)CC(=O)O`, the Potency entry in test [1], in test [3], in [4], in test [5], in test [6] and in test [7] was “inactive” in each case. The Potency result in [8], in test [9], in test [10], in test [11], in [12] and in test [13] was “inactive” throughout.

For `COc1ccccc1O`, the Potency entry in test [1], in test [2], in [3], in test [4], in [5] and in test [6] was “inactive” in each case. Moreover, the Potency entry in test [7], in test [8], in test [9], in [10], in [11] and in test [12] was “inactive” each time. Further, the Potency entry in test [13] was “inactive”.

As to `CCOC(=O)[C@H](CCc1ccccc1)N[C@@H](C)C(=O)N1C(=O)N(C)C[C@H]1C(=O)O`, the Potency result in test [1], in [2], in test [3], in test [5], in [6] and in [7] was “inactive” in each case. Also, the Potency result in [8], in test [9], in [10], in [11], in [12] and in test [13] was “inactive” each time.

Consider `O=Cc1ccccc1C=O`, for which the Potency result in test [1], in test [2], in test [3], in test [4], in [5] and in test [6] was “inactive” in each case. Further, the Potency entry in test [7], in test [9], in [10], in test [11], in [12] and in test [13] was “inactive” each time.

As to `COc1ccc2cc1Oc1ccc(cc1)C[C@H]1c3c(cc4c(c3Oc3cc5c(cc3OC)CCN(C)[C@@H]5C2)OCO4)CCN1C`, the Potency entry in test [2] and in [11] was “inactive” in each case. In addition, the Potency in test [4] was 13.3 µM (active); in test [5], 15 µM (active); in test [6], 17.4 µM (active); in test [10] it was 12.2 µM (active); in [13], 24.6 µM (active).

Turning to `NC(CSCC(=O)O)C(=O)O` (configuration not stated), the Potency entry in [1], in test [3], in test [4], in [5], in [6] and in test [7] was “inactive” in each case. In addition, the Potency result in [8], in test [9], in test [10], in test [11], in [12] and in test [13] was “inactive” in each case.

Consider `CN1CCN(C2Cc3ccccc3Sc3ccc(Cl)cc32)CC1` (configuration not stated), for which the outcome in [14] and in test [15] was inactive. Moreover, the Potency result in test [16] and in test [17] was “inactive” in each case. The Potency is 21.1 µM (active) in [5], 21.7 µM (active) in test [10] and 9.44 µM (active) in [12].

As to `CS(=O)(=O)c1ccc([C@@H](O)[C@@H](CF)NC(=O)C(Cl)Cl)cc1`, the Potency entry in test [1], in test [3], in [4], in test [5], in test [6] and in test [7] was “inactive” in each case. Moreover, the Potency entry in test [8], in test [9], in test [10], in test [11] and in test [12] was “inactive” each time.

`Cc1cc2c(cc1S(N)(=O)=O)S(=O)(=O)CCC2`: the Potency entry in test [1], in test [3], in [4], in test [5], in test [6] and in test [7] was “inactive” each time. Moreover, the Potency result in [8], in test [9], in test [10], in test [11], in [12] and in test [13] was “inactive” each time.

Take `O=C(O)[C@@H]1CSCN1`: the Potency result in [1], in test [2], in test [3], in test [4], in test [5] and in test [6] was “inactive” throughout. The Potency entry in test [7], in test [8], in test [10], in test [11], in test [12] and in test [13] was “inactive” in each case.

As to `C[C@@H]1CC[C@@]2(OC1)O[C@H]1C[C@H]3[C@@H]4CC[C@H]5C[C@@H](O)CC[C@]5(C)[C@H]4CC(=O)[C@]3(C)[C@H]1[C@@H]2C`, the activity change, negative = inhibition in test [1] was -2.82% [at 4.81 µM]. Also, the activity change, negative = cytotoxic is 10.7% [at 4.84 µM] in test [2]; 26.5% [at 4.84 µM] in test [3]; 9.64% [at 4.84 µM] in test [4]; 6.15% [at 4.84 µM] in test [5]; 3.33% [at 6.03 µM] in test [6]; 21.8% [at 4.84 µM] in [7]. In addition, the activity change, negative = cytotoxic is 8.89% [at 4.84 µM] in [8]; -14.3% [at 4.84 µM] in test [9]; -10.6% [at 6 µM] in test [10]; 31.5% [at 4.84 µM] in test [11]; -6.9% [at 4.84 µM] in test [12]; 6.34% [at 6.03 µM] in test [13].
